Screens: PubChem, several laboratories
In the library only some 3% were active in any assay of this set; here they are far more common.
Rv3671c inh – inhibitors of M. tuberculosis serine protease Rv3671c | P9WHR9 | inhibition, % at 5.96 µM | 320,000 compounds, 0.048% hits | AID 2606; in the data active = inhibition above about 38%;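 note: extracellular domain of Rv3671c used as enzyme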
Target sequence (P9WHR9 whole entry, looked up, the tested form may be a part): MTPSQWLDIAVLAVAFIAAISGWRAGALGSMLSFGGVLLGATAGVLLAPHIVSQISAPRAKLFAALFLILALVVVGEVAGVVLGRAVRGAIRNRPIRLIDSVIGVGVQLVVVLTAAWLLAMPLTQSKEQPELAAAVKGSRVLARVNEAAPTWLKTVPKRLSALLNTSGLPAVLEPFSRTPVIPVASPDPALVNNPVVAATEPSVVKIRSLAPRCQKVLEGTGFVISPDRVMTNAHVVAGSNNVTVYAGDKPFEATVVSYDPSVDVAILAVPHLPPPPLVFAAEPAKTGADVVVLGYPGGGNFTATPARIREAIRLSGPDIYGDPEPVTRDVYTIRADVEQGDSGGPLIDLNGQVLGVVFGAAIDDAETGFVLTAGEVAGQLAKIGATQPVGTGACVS
Mtb FBA inh – Mtb fructose-bisphosphate aldolase inhibition; 360,000 compounds, 2.3% hits; P9WQA3; purified M. tuberculosis FBA, fluorescence read-out; inhibition, % at 1 µM
FadD28 FP inh – M. tuberculosis FadD28 bisubstrate binding inhibition | FadD28 bisubstrate probe binding, fluorescence polarization | 360,000 compounds, 0.22% hits | inhibition, % at 12.5 µM; in the data active = inhibition above about 8.5%, passing the limit was not always enough
Mtb BioA inh – BioA (M. tuberculosis) enzyme inhibition. inhibition, % at 9.99 µM. 360,000 compounds, 0.096% hits. AID 602481. purified M. tuberculosis BioA enzyme, plate reader; in the data active = inhibition above about 40%
GDH-TPI counter-1 – GDH-TPI coupled enzyme inhibition counter-screen; inhibition, % at 4.8 µM; 360,000 compounds, 1.2% hits; AID 588335; GDH-TPI coupled enzyme counterscreen, NADH absorbance; in the data active = inhibition above about 30%
Mtb FBA confirm – Mtb FBA inhibition, confirmed | shares compounds with Mtb FBA inh | purified M. tuberculosis FBA, fluorescence read-out | inhibition, % at 1 µM | 5,600 compounds, 78% hits | AID 651616
GDH-TPI counter-2 – GDH-TPI inhibition counter-screen for FBA inhibitors; inhibition, % at 1 µM; 5,600 compounds, 81% hits; shares compounds with Mtb FBA inh; AID 652141; GDH-TPI coupled enzyme counterscreen, fluorescence; in the data active = inhibition above about 10%
GDH-TPI dose – GDH-TPI dose response counter-screen for Mtb FBA. shares compounds with Mtb FBA inh. GDH-TPI coupled enzyme assay, fluorescence, artifact counterscreen. IC50, µM. 170 compounds, 79% hits. AID 652145; call rule not given here
Hits are given with their value; . = inactive; / = not tested or not shown; + = active, no number. Cut-off read from the data, not from the text of the source, unless noted: active = inhibition above about 27%; inactive = the rest.

SMILES	Rv3671c inh	Mtb FBA inh	FadD28 FP inh	Mtb BioA inh	GDH-TPI counter-1	Mtb FBA confirm	GDH-TPI counter-2	others
CCCc1cc(=O)oc2c(C)c(OCC(=O)N3CCC(C(=O)O)(c4ccccc4)CC3)ccc12	.	32	.	.	.	103	91
Cc1ccc(S(=O)(=O)Nc2cccc3c2O[C@@H](CN(C)C(=O)NC(C)C)[C@@H](C)CN([C@H](C)CO)C3=O)cc1	/	/	/	.	/	/	/
CN(C)CC(=O)Nc1ccc2c(c1)[C@H]1C[C@H](CC(=O)NCc3ccc(-c4ccccc4)cc3)O[C@H](CO)[C@H]1O2	/	/	/	.	/	/	/
Cc1ccccc1OCC(=O)N/N=C/c1sc(=O)n(Cc2cccc(C(=O)O)c2)c1Cl	.	.	.	/	.	/	/
CO[C@H]1CN(C)C(=O)c2cc(NC(=O)C3CCCCC3)ccc2OC[C@@H](C)NC[C@@H]1C	/	/	/	.	/	/	/
Cc1cc(C)n2c(Br)c(CN3CCCC(C)C3)nc2n1 (stereo unspecified)	.	34.8	.	.	.	77.3	58.4
C[C@@H]1CN([C@@H](C)CO)C(=O)Cc2cc(NS(=O)(=O)c3cn(C)cn3)ccc2O[C@H]1CN(C)Cc1ccc(C(F)(F)F)cc1	/	/	/	.	/	/	/
CCc1cc(=O)oc2cc(C)cc(OC(C)C(=O)NCCN3CCOCC3)c12 (stereo unspecified)	.	44.1	.	.	.	.	.
N=c1c(C(=O)NCc2ccc3c(c2)OCO3)cc2c(=O)n3ccccc3nc2n1CC1CCCO1 (stereo unspecified)	.	.	.	.	.	/	/
Cc1cccc2cc(/C=N/Nc3ccc(C(=O)O)cc3)c(Cl)nc12	.	.	.	/	.	/	/
Cc1cc(C)cc(OC(C)C(=O)NCCCn2ccnc2)c1 (stereo unspecified)	.	.	/	/	.	/	/
N#C/C(=C\c1ccc(O)cc1)C(=O)N1CCCC1	.	.	.	.	.	/	/
C[C@H]1CN([C@@H](C)CO)C(=O)c2cccc(NC(=O)NC3CCCCC3)c2O[C@@H]1CN(C)S(C)(=O)=O	/	/	/	.	/	/	/
CCN(CC)C(=O)COc1ccc2c3c(c(=O)oc2c1C)CCCC3	.	63.7	.	.	.	+	+
CC(C)n1c(NCc2cc(Cl)ccc2O)nc2ccccc21	.	.	.	.	.	/	/
CS(=O)(=O)c1cccc(C(=O)Nc2ccccc2Cc2ccccc2)c1	.	58	.	.	.	48	.
COc1ccc(NC(=O)N(C)C[C@@H]2OCCCC[C@H](C)Oc3ccc(NC(=O)Cc4ccccc4)cc3C(=O)N([C@H](C)CO)C[C@@H]2C)cc1	/	/	/	.	/	/	/
COC(=O)[C@H]1[C@H](CO)[C@H]2Cn3c(ccc(-c4ccccc4)c3=O)[C@H]2N1CCc1ccccc1	/	/	/	.	/	/	/
O=C(C[C@@H]1C=C[C@H](NC(=O)c2ccccc2)[C@H](CO)O1)NCc1ccc(Oc2ccccc2)cc1	/	/	/	.	/	/	/
COC(=O)Cc1c(C)c2ccc(OC3CCCCC3=O)c(C)c2oc1=O (stereo unspecified)	.	108	.	.	.	.	17
Nc1nc2ccc(Cl)cc2[nH]1	/	.	.	.	.	/	/
O=C(Nc1cccc(F)c1)N1C[C@@H]2[C@H](c3ccccc31)[C@H](CO)N2C(=O)c1ccccn1	/	/	/	.	/	/	/
O=c1cc(Nc2ccc3c(c2)OCCO3)[nH]c(=O)n1-c1ccc(Cl)cc1	.	33	.	.	.	78	69
O=C(C[C@H]1CC[C@H]2[C@@H](COC[C@H](O)CN2C(=O)c2ccccc2F)O1)NCc1ccc(Cl)c(Cl)c1	/	/	/	.	/	/	/
COc1cc2[nH]c(-c3ccc(C)cc3)cc(=O)c2cc1OC	.	58	.	.	.	+	+
Nc1cc2c3ccccc3ccc2c2ccccc12	/	62	.	/	.	+	+
CCC(=O)Nc1ccc2c(c1)C(=O)N(C)C[C@H](OC)[C@@H](C)CN(Cc1ccccc1F)[C@H](C)CO2	/	/	/	.	/	/	/
Cc1cc(N2CCC(C)CC2)nc2ccc(N3C(=O)CCC3=O)cc12	.	58.7	.	.	.	98.4	79.5
Cc1cc(OC(C)C(=O)NCCCn2ccnc2)c2c(C)cc(=O)oc2c1 (stereo unspecified)	.	95.9	.	.	.	+	+
